Drawing on PubChem BioAssay, this text covers composite z-score and z-score for 9 molecules.

Structures are written as SMILES. Activity calls are given as the source filed them.

The nature of assay [1]: small molecules captured by biotinylated probe aFSTL3 – biochemical, small-molecule microarray, fluorescence 635/667, stem cell growth factor project, primary screen (AID 1064).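 Note: measures binding of the biotinylated anti-FSTL3 antibody to printed compounds.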 As to conditions: higher = more signal.
Assay [2] is described as follows: binders from COS7 lysate, DM2A8 probe, primary screen, torsin A project, cell lysate, small-molecule microarray, fluorescence 635/667 (AID 1065). The settings on record: higher = more signal, COS7 lysate expressing mutant human TOR1A.
A short description of assay [3]: small molecules captured by biotinylated probe aFGF2 – biochemical, small-molecule microarray, fluorescence 635/667, stem cell growth factor project, primary screen (AID 1067).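 Note: measures binding of biotinylated aFGF2 protein to printed compounds on slides; z-score merges feature fluorescence and signal-to-noise across triplicate slides.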 The settings on record: higher = more signal.
A short description of assay [4]: small molecules captured by biotinylated probe aFGF10 – biochemical, small-molecule microarray, fluorescence 635/667, stem cell growth factor project, primary screen (AID 1071).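 Note: score merges 667 nm spot intensity and signal to noise from triplicate slides.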 As to conditions: higher = more signal.
In assay [5] the target is Neurogenic locus notch homolog protein 2 (Homo sapiens) (UniProt Q04721). As to the kind of experiment: small molecules binding Notch2 protein – biochemical, small-molecule microarray, 635 nm fluorescence, stem cell growth factors, primary screen (AID 1073). The settings on record: higher = more signal.
Sequence of Neurogenic locus notch homolog protein 2 (Homo sapiens) (Q04721 whole entry, looked up, canonical isoform): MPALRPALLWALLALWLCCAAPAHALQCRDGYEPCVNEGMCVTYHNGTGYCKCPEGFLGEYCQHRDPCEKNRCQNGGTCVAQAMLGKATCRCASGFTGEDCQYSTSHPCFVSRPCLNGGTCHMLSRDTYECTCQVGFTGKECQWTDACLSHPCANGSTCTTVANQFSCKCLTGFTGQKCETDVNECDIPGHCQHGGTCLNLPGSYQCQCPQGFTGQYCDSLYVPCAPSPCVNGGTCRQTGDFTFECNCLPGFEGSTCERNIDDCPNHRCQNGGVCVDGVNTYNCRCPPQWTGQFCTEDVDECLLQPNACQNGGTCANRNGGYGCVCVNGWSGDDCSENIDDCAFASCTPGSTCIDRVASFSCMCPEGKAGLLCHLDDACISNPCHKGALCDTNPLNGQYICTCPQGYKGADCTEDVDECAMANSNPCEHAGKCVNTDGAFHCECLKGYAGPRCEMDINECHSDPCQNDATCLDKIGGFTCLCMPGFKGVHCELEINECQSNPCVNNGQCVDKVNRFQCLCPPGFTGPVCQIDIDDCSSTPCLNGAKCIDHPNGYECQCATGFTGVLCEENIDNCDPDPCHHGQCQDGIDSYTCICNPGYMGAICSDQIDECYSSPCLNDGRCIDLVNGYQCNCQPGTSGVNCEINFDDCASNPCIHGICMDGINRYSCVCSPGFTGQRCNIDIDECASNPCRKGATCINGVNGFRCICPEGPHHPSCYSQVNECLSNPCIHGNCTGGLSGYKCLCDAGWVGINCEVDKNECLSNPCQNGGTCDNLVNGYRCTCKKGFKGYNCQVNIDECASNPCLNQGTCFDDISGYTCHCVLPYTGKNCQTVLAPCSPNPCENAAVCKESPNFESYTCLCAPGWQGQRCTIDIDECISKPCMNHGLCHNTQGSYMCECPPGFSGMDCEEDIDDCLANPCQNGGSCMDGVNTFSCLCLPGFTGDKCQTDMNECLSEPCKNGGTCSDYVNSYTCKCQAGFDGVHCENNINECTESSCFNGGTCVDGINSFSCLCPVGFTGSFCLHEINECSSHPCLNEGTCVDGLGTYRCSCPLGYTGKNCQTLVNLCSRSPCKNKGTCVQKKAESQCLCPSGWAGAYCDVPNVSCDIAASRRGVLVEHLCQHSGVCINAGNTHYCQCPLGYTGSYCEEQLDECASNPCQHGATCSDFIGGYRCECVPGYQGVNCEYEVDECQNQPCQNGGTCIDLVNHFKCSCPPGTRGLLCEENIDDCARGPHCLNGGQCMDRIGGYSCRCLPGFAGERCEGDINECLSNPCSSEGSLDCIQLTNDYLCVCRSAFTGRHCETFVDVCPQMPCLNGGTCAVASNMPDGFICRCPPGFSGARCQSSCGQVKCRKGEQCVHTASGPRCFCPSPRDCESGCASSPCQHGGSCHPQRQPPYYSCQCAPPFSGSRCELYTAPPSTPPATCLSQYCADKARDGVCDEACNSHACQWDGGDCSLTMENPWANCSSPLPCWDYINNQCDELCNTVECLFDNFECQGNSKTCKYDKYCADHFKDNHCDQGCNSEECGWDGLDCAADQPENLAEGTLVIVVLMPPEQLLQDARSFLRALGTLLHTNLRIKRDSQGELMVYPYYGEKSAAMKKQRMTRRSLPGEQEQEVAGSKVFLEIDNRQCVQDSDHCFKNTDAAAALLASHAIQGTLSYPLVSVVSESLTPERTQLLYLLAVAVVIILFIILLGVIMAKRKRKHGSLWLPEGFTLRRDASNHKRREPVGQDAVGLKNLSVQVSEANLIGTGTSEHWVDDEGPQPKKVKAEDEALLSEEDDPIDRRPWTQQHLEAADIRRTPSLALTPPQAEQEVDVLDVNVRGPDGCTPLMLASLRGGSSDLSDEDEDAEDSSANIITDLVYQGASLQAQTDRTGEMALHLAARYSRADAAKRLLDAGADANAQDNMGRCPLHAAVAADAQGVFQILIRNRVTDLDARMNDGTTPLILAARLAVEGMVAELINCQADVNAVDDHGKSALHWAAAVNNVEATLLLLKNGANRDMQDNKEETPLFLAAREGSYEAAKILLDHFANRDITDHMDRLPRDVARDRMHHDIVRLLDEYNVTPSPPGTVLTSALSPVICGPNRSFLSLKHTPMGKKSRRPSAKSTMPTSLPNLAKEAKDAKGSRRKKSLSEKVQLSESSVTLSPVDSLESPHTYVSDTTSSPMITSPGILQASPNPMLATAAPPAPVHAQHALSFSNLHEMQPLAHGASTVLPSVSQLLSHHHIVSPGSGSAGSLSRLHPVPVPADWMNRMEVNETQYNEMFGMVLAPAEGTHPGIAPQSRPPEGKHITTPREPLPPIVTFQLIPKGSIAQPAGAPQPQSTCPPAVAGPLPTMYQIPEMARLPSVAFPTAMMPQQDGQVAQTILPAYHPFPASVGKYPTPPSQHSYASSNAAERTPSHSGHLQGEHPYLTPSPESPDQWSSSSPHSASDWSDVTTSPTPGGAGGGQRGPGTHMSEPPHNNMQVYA
For assay [6], the target named is Pro-neuregulin-1, membrane-bound isoform (Homo sapiens) (UniProt Q02297). As to the kind of experiment: small molecules binding neuregulin-1 protein – biochemical, small-molecule microarray, fluorescence 635/667, psychiatric disease protein project, primary screen (AID 1075).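 Note: score combines 667 nm spot fluorescence with signal to noise.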 As to conditions: NRG1 binding, 635 nm fluorescence, higher = more signal.
Sequence of Pro-neuregulin-1, membrane-bound isoform (Homo sapiens) (Q02297 whole entry, looked up, the tested form may be a part, canonical isoform): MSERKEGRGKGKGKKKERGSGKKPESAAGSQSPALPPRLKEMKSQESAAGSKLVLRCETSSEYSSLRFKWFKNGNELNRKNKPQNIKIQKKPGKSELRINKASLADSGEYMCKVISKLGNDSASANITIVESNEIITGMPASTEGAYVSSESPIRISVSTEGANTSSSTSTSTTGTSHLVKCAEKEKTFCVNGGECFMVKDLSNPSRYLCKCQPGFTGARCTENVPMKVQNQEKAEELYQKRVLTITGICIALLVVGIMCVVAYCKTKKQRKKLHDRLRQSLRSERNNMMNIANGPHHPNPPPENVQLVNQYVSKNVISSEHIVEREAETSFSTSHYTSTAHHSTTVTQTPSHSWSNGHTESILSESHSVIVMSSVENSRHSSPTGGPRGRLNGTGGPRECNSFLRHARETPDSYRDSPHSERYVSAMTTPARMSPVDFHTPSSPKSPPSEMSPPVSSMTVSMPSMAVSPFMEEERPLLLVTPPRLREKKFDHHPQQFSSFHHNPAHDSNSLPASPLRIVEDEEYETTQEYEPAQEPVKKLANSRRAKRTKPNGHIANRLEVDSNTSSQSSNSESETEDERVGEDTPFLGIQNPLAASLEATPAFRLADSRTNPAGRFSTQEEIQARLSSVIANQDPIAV
Assay [7] deals with Neuregulin-1 EGF-like domain. As to the kind of experiment: small molecules binding NRG1 EGF domain – biochemical, small-molecule microarray, 635 nm fluorescence, primary screen (AID 1081).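 Note: binding of the protein to compounds printed on small-molecule microarray slides.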 As to conditions: higher = more signal.
The nature of assay [8]: FRG1 expression reporter modulators in myotubes – cell-based, C2C12 myotubes, firefly/Renilla luciferase, luminescence, FRG1 inhibition for FSHD, primary screen (AID 1084). As to conditions: FRG1 promoter luciferase, higher = more signal, called active from +8 up or from −8 down.
Assay [9] is described as follows: small molecules captured by biotinylated probe aFST – biochemical, small-molecule microarray, fluorescence 635/667, stem cell growth factor project, primary screen (AID 1086).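 Note: score merges 667 nm fluorescence with signal-to-noise of each printed compound spot.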 As to conditions: higher = more signal.
Assay [10] is described as follows: binders of probe aHhip on microarray, primary screen, stem cell growth factor project, biochemical, small-molecule microarray, fluorescence 635/667 (AID 1087).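 Note: score merges spot fluorescence at 667nm with spot signal to noise ratio.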 The settings on record: higher = more signal.
Assay [11] has as its system PRMT1 (protein arginine N-methyltransferase 1). As to the kind of experiment: small molecules binding arginine methyltransferase PRMT1 – biochemical, small-molecule microarray, 635 nm fluorescence, primary screen (AID 1088).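 Note: binding of Prmt1 protein to compounds spotted on small-molecule microarray slides.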 The settings on record: higher = more signal.
Assay [12] in a line: growth effects on S. cerevisiae YJM789 – YJM789 clinical isolate, OD600, 24 h, basal, primary screen (AID 1089).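 Note: growth of clinical yeast isolate S. cerevisiae YJM 789 seeded 1000 cells per well; test concentration not given here.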 The settings on record: higher = more signal, called active from +8 up or from −8 down.
Assay [13] in a line: S. pombe growth modifiers, basal conditions – strain 972, OD600, 24 h, no modulator, primary screen (AID 1090).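 Note: basal condition with compound alone and no growth modifier present; test concentration not given here.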 As to conditions: S. pombe 972 growth, higher = more signal, called active from +8 up or from −8 down.
Assay [14] in a line: budding yeast growth modifiers under rapamycin – strain BY4716, OD600, 96 h, primary screen (AID 1091). Note: test concentration not given here. The settings on record: S. cerevisiae BY4716 + rapamycin, higher = more signal, called active from +8 up or from −8 down.
Assay [15] has as its target Torsin-1A-interacting protein 2 (Homo sapiens) (UniProt Q8NFQ8). The assay can be described thus: small molecules binding lysate-expressed LULL1 – cell lysate, human LULL1 lysate, 635/667 nm fluorescence, primary screen (AID 1092).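 Note: score merges per-feature 667 nm fluorescence with signal-to-noise.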 The settings on record: small-molecule microarray, hLULL1 lysate binding, 635 nm fluorescence; higher = more signal.
A short description of assay [16]: optical density change of DRC41 E. coli – strain DRC41, OD650, 24 h, E. coli filamentation project, primary screen (AID 1093).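 Note: MC1000 strain lacking acrAB efflux and sulA so SOS filamentation is blocked; test concentration not given here.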 The settings on record: E. coli DRC41 growth, higher = more signal, called active from +8 up or from −8 down.
Assay [17] is described as follows: probe aLefty2 binding to arrayed compounds – biochemical, biotinylated probe, 635/667 nm fluorescence, primary screen (AID 1094).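 Note: score merges spot fluorescence near 667 nm with spot signal-to-noise ratio.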 As to conditions: small-molecule microarray, higher = more signal.
Assay [18] has as its system Noggin (protein binding on small-molecule microarray). The assay can be described thus: small molecules binding Noggin protein – biochemical, 635/667 nm fluorescence, primary screen (AID 1095).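 Note: score merges 667 nm feature fluorescence with signal to noise over triplicate slides.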 As to conditions: 635 nm fluorescence, higher = more signal.
Assay [19] concerns the target Neurogenic locus notch homolog protein 3 (Homo sapiens) (UniProt Q9UM47). As to the kind of experiment: small molecules binding NOTCH3 protein – biochemical, 635/667 nm fluorescence, primary screen (AID 1096). As to conditions: small-molecule microarray, 635 nm fluorescence, higher = more signal.
Assay [20] is described as follows: probe aEGFR binding to arrayed compounds – biochemical, biotinylated probe, 635/667 nm fluorescence, primary screen (AID 1097).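 Note: probe is a biotinylated anti-EGFR antibody binding compounds printed on slides; score combines fluorescence near 667 nm and signal to noise of each spot.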 As to conditions: small-molecule microarray, higher = more signal.

Sequence of Torsin-1A-interacting protein 2 (Homo sapiens) (Q8NFQ8 whole entry, looked up): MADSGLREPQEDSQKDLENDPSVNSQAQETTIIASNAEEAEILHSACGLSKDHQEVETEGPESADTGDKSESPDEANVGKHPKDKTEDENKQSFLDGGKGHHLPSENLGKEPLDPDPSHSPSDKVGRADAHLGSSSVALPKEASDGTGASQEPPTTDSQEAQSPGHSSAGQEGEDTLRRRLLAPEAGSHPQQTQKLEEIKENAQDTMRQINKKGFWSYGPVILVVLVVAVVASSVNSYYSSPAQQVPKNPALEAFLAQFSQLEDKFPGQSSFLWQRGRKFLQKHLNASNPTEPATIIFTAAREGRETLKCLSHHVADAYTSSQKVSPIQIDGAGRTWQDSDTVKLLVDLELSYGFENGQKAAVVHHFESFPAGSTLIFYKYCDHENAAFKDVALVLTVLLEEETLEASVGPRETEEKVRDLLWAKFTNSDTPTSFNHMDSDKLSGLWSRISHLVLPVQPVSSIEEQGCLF

On to `COc1ccc([Si](C)(C)[C@@H]2[C@@H](CCn3cc([C@H](O)c4ccccc4)nn3)O[C@]3(C(=O)N(Cc4ccc(N5C(=O)c6cccc7cccc5c67)cc4)c4ccccc43)[C@H]2C)cc1`, for which the composite z-score in [1] is 0.428; in [2], 0.174; in [3], -0.162; in assay [4], -0.16; in assay [5] it was -0.574; in assay [6], 0.569. Further, the composite z-score in [7] is 0.594; in [9] it was -0.587; in assay [10], -0.199; in assay [11] it was 0.534; in [15], 1; in assay [17], -0.0237. Moreover, the composite z-score is -0.345 in assay [18], 0.0481 in assay [19] and -0.217 in assay [20]. For the same molecule, the z-score in assay [8] is -0.353 (inactive); in assay [12], 0.316 (inactive); in assay [13], -0.197 (inactive); in [14], 1.64 (inactive); in assay [16], 1.05 (inactive).

Take `C=C(COC)/C(=C/C[C@H](OC(=O)c1ccncc1)c1cccc(OCCO)c1)c1cc(C(=O)OC)ccc1OC`: the composite z-score in assay [1] is -0.282; in assay [2], 0.635; in [3], -0.116; in assay [4] it was 0.783; in assay [5], 0.0724; in assay [6], 0.555. Besides, the composite z-score in assay [7] was 1.27; in [9], -0.0832; in assay [10], 0.0505; in [11], 1.48; in assay [15] it was 1.95; in assay [17] it was -0.128. In addition, the values for the composite z-score in assay [18], in assay [19] and in assay [20] were 0.604, 0.679 and -0.139, respectively. Besides, the z-score in [8] is -0.889 (inactive); in assay [12], 0.447 (inactive); in [13] it was -1.01 (inactive); in assay [14] it was -0.429 (inactive); in [16], 0.973 (inactive).

Take `COC(=O)[C@@]1(Cc2ccccc2)[C@H]2c3cc(C(=O)N(C)C)n(Cc4c(-c5ccccc5)noc4C)c3C[C@H]2CN1C(=O)c1ccccc1`: the composite z-score in assay [1] is 0.948; in assay [2] it was -0.287; in [3] it was 0.308; in [4], 0.346; in assay [5], 1.66; in assay [6], 1.81. Also, the composite z-score in [7] is 1.24; in assay [9], 1.41; in assay [10], 0.162; in assay [11], -0.248; in assay [15] it was 2.7; in [17], 0.531. The composite z-score is -0.452 in [18], 0.303 in assay [19] and 0.235 in assay [20]. Besides, the z-score in [8] was 1.6 (inactive); in assay [12], 0.315 (inactive); in assay [13] it was 0.555 (inactive); in assay [14] it was 2.84 (inactive); in assay [16] it was -1.07 (inactive).

In the case of `Cc1cc(C)c(C(O)C2C=CC3C(=O)N(c4ccccc4)C(=O)C3N2Nc2ccc(C#N)cc2)c(C)c1` (stereo not given), the composite z-score in assay [1] amounted to 0.624; in assay [2], 0.36; in assay [3], 0.111; in [4], 0.783; in [5] it was 1.58; in [6] it was 1.74. Further, the composite z-score in assay [7] came to 1.15; in [9] it was 1.73; in assay [10], 0.167; in [11], 1.12; in assay [15], 3.52; in [17], 0.512. For the same molecule, the composite z-score in assay [18] is -0.0482; in assay [19], 1.05; in assay [20], 0.0905. The z-score is -1.08 (inactive) in assay [8]; 0.674 (inactive) in [12]; 0.788 (inactive) in [13]; 2.16 (inactive) in [14]; 0.111 (inactive) in assay [16].

For `O=C1OCCC=C[C@H]2OC34C=CCN(c5ccc6ccccc6c5)C(=O)[C@H]3N(CCCCCO)C(=O)[C@@H]4C12` (stereo not given in full), the composite z-score in assay [1] was 1.05; in [2], 2.06; in assay [3], -0.116; in [4], 0.0074; in [5], -0.377; in assay [6] it was 2.17. For the same molecule, the composite z-score in [7] is 1.57; in [9] it was -0.188; in assay [10] it was 0.0176; in assay [11], 0.737; in [15], 2.42; in assay [17] it was -0.0953. In addition, the values for the composite z-score in [18], in assay [19] and in [20] were -0.586, -0.039 and -0.157, respectively. Further, the z-score was -0.517 (inactive) in assay [8]; -0.748 (inactive) in [12]; -1.64 (inactive) in assay [13]; -0.8 (inactive) in [14]; 1.12 (inactive) in [16].

`O=C/C=C/c1ccc2c(c1)OCO2`: the composite z-score in assay [1] was -0.23; in [2] it was -0.508; in [3], -0.115; in [4] it was 0.182; in assay [5], -0.24; in assay [6] it was -0.31. Besides, the composite z-score in assay [7] is 0.0106; in assay [9], -0.158; in assay [10], 0.0821; in assay [11], 0.274; in [15], -0.857; in [17] it was -0.151. The composite z-score in assay [18] is 0.542; in assay [19], 0.0863; in assay [20], -0.0978. Also, the z-score in [8] was -0.779 (inactive); in assay [12], -3.66 (inactive); in assay [13], -16.7 (active); in assay [14], -1.69 (inactive); in assay [16], -1.98 (inactive).

Take `COc1ccc([Si](C)(C)[C@@H]2[C@@H](CC(=O)N3CCC[C@H]3CO)O[C@]3(C(=O)N(C)c4c(Br)cc(C)cc43)[C@H]2C)cc1`: the composite z-score in assay [1] was -0.438; in [2] it was 0.264; in assay [3] it was -0.105; in assay [4], 0.113; in assay [5], 1.04; in assay [6], 0.776. The composite z-score in assay [7] is 0.9; in assay [9] it was 0.219; in assay [10] it was -0.0427; in assay [11], 1.32; in assay [15] it was 2.52; in [17], -0.0657. For the same molecule, the results for the composite z-score in assay [18], in assay [19] and in assay [20] were 0.804, 0.93 and -0.0831, respectively. The z-score in assay [8] was -1.53 (inactive); in assay [12], -1.69 (inactive); in assay [13], -0.328 (inactive); in assay [14], -0.827 (inactive); in [16], -0.861 (inactive).

With `COC(=O)[C@@]1(Cc2ccc(OC)cc2)[C@H]2c3cc(C(=O)N4CCCC4)n(Cc4ccccn4)c3C[C@H]2CN1C(=O)c1ccccc1`, the composite z-score in assay [1] came out at 0.381; in assay [2], 0.765; in [3], 0.396; in [4], 1.11; in assay [5] it was 1.66; in [6], 2.1. Also, the composite z-score in [7] came out at 1.4; in [9], 1.01; in assay [10] it was 0.501; in [11], 0.897; in assay [15], 3.86; in assay [17] it was 0.346. The composite z-score in assay [18] is -0.404; in [19], 0.979; in assay [20], 0.155. In addition, the z-score is 2.78 (inactive) in assay [8]; 0.627 (inactive) in assay [12]; 0.482 (inactive) in assay [13]; 1.33 (inactive) in assay [14]; 0.245 (inactive) in assay [16].

Consider `O=C1N(CCS(=O)(=O)c2ccccc2)c2ccccc2C[C@@]12COC(c1ccc(OCCCO)cc1)=N2`, for which the composite z-score in assay [1] was -0.178; in assay [2], 0.858; in assay [3] it was 0.0887; in [4], 0.322; in [5], 1.33; in assay [6] it was 1.11. The composite z-score in [7] was determined as 1.33; in [9] it was 0.971; in assay [10], 0.075; in [11], 1.47; in assay [15] it was 2.9; in assay [17], 0.456. Also, the composite z-score in assay [18] was 0.75; in [19], 1.07; in assay [20] it was 0.242. Moreover, the z-score in assay [8] was 1.18 (inactive); in assay [12] it was 0.631 (inactive); in [13], -1.07 (inactive); in assay [14], 1.14 (inactive); in [16], -0.405 (inactive).
